High-throughput results deposited in PubChem BioAssay by National Center for Advancing Translational Sciences (NCATS).
Compounds with a hit are over-represented: about 22% of the library has one in this group of screens.
Pf growth 48h: inhibits P. falciparum growth in the first generation, 48 h | Potency, µM (doses to about 28.7 µM), without a hit: top-dose activity change, negative = inhibition, actives largely listed as inhibitors | P. falciparum luciferase growth in erythrocytes, 48 h | 310,000 compounds, 5.9% hits | AID 504832; further: potency means the concentration at half of the fitted maximal effect; on the % scale 0 is the no-effect control and ±100 the full control effect
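Luciferase-expressing parasites in RBCs, 2% Hct / 0.1% parasitemia final; RPMI 1640 + 0.5% Albumax; 37 C, 5% CO2, one generation; luminescence read-out, lower signal = inhibition.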
Shiga inhibitor: inhibitors of Shiga toxin in Vero cells; Vero cells, Shiga toxin protein synthesis inhibition reporter; AID 2315; inhibition, % at 38.7 µM; 290,000 compounds, 9.2% hits; in the data active means inhibition mostly above about 28%, no sharp cut-off; inactive means mostly below about 43%; further: 0% is about no effect
Cycloheximide cs: counter-screen for Shiga toxin inhibitors: cycloheximide protein synthesis inhibition | max response, % | cell reporter, cycloheximide protein synthesis inhibition counterscreen | 300,000 compounds, 12% hits; in the data active means max response mostly above about 13%, no sharp cut-off; inactive means mostly below about 14%; further: read at 38.3 µM for the half of the compounds with a filed dose; 0% is about no effect
LmPK inhibitor: inhibitors of Leishmania mexicana pyruvate kinase; purified LmPK, Kinase-Glo ATP luminescence, 1 h; Potency, µM (highest dose often 57.5 µM), for the others: at the highest dose activity change, negative = inhibition, hits mostly inhibitors; 290,000 compounds, 0.37% hits; further: potency means the concentration at half of the fitted maximal effect; on the % scale 0 is the no-effect control and ±100 the full control effect
Target sequence (Q27686 whole entry, looked up): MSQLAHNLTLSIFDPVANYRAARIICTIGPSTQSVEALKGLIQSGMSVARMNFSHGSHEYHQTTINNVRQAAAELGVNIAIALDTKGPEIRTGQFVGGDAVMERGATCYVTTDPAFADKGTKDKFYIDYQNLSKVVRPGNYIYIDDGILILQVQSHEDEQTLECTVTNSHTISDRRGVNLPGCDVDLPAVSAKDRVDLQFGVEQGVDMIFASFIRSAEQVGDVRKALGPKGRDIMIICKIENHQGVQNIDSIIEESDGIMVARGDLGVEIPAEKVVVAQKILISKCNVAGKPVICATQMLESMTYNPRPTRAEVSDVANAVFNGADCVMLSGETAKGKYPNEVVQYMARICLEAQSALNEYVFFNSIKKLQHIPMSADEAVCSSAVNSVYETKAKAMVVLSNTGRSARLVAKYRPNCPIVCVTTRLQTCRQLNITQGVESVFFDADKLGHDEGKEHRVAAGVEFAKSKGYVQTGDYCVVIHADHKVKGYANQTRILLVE
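In 50 mM imidazole pH 7.2 with 7 mM MgCl2, LmPK (0.1 nM) turned over PEP (0.5 mM) and ADP (0.1 mM) for 1 h at room temperature. Luciferase read-out of ATP.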
Pf growth 96h: P. falciparum growth inhibition at 96 hour, primary screen for plastid delayed-death inhibitors; P. falciparum luciferase reporter growth, 96 h; Potency, µM (top dose mostly 28.7 µM), for inactives: at the top dose activity change, negative = inhibition, most hits filed as inhibitors; 320,000 compounds, 6.9% hits; AID 504834; further: potency means the concentration at half of the fitted maximal effect; on the % scale 0 is the no-effect control and ±100 the full control effect
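P. falciparum expressing integrated firefly luciferase, in erythrocytes at 2% hematocrit, 0.05% parasitemia, incubated with compounds 96 h at 37 C, 5% CO2. Growth inhibition read as loss of luminescence; two-generation exposure targets delayed-death apicoplast inhibitors.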
Active calls of the source: *; ? = inconclusive; / = no result given; + = active, no number; [ ] = dose if it differs, or a comment. Unless noted, the call rests on the fitted dose curve; in most records, active means well fitted inhibition curve with a large enough effect; inconclusive means small, poorly fitted or top-dose-only effect, or another doubt; inactive means no such curve, though single readings can be large or run the other way.

SMILES | Pf growth 48h | Shiga inhibitor | Cycloheximide cs | LmPK inhibitor | Pf growth 96h
CCN1CCCC1CNCc1cccc(OC)c1OCc1ccccc1F (stereo not given) | / | -7 | -2 | 6% | ?
CCn1c(SCc2nc3ccccc3s2)nnc1-c1cccs1 | -18% | 59* | 59* | 0% | 10µM*
O=C1CC(SC(=Nc2ccccc2)Nc2ccccc2)C(=O)N1c1cccc2ccccc12 (stereo not given) | ? | -1 | -2 | -4% | ?
COc1ccccc1-c1cn[nH]c1-c1ccc(OCc2ccccc2F)cc1O | 7.4µM* | -4 | -2 | 4% | 3.7µM*
COc1ccc(OC)c(CCNC(=O)c2ccccc2NC(=O)C2=C(C)OCCS2)c1 | ? | -8 | 5 | -2% | ?
O=C(/C=C\c1ccccc1[N+](=O)[O-])Nc1ccccc1 | 101% | 52* | 39* | -15% | 1%
COc1cccc(OC)c1C(=O)Nc1ccc(N2CCN(C(=O)c3ccco3)CC2)cc1 | 16% | 40 | 3 | 0% | ?
C=CCN1CCN(C(=O)c2oc3ccccc3c2C)CC1 | 1% | 21 | 20* | 1% | ?
Cc1cccc(-c2nsc(SCC(=O)N3CCCC3)n2)c1 | 224% | 117* | 36* | -20% | 20%
Cc1ccc(CNC(=O)CN(C)C2=NS(=O)(=O)c3ccccc32)cc1 | -3% | / | / | / | 48%
Cc1cc(C(=O)CN2C(=O)c3ccccc3S2(=O)=O)c(C)n1CC1CCCO1 (stereo not given) | 2.1µM* | -24 | -9 | 0% | 10%
O=C(NC1CCCCC1)c1ccc(CN2CCOCC2)cc1 | 46% | 51 | 21 | -3% | -25%
CCCCN(C(=O)NC(=O)Nc1nc2ccc(OC)cc2s1)S(C)(=O)=O | 115% | 48* | 53* | -19% | 69%
Cc1nn(-c2ccccc2)c(=O)c2ccccc12 | 12% | 18 | 14 | 0% | ?
CC(=O)c1c(N2CCOCC2)nc2ccc(Cl)cc2c1-c1ccccc1 | ? | -8 | -1 | 5% | -17%
CS(=O)(=O)N1CCCC(C(=O)Nc2ccc(F)cc2F)C1 (stereo not given) | -3% | -6 | -5 | 0% | -22%
O=C(Nc1nccs1)NC1CCCCC1 | 2.9µM* | 18 | 14 | 2% | 12%
CC(Cc1ccc(O)c(O)c1)C(C)Cc1ccc(O)c(O)c1 (stereo not given) | ? | / | / | / | 15µM*
O=c1ccc(-c2ccc(S(=O)(=O)N3CCN(c4ccccc4)CC3)o2)n[nH]1 | ? | -5 | -9 | -11% | -11%
c1ccc(N/N=C(\Cc2nc3ccccc3[nH]2)c2ccccc2)cc1 | -86% | 48* | 52* | -3% | ?
CCCCOC(=O)c1ccc(NC(=O)C(=O)NCc2ccccn2)cc1 | 0% | 14 | 0 | -1% | 13%
CCCCNC(=O)CSc1nc2ccccc2c(=O)n1C1CCCC1 | 13µM* | -21 | -8 | 5% | 56%
CCOC(=O)N1CCN(C(=O)COc2cc(=O)n(C)c3ccccc23)CC1 | 11% | -6 | -1 | -9% | ?
Cc1cccc(NC(=O)c2ccc(C(=O)c3ccccc3)o2)c1 | -20% | 73* | 37* | -2% | ?
CC(CNC(=O)c1cc(COc2ccc3ncccc3c2)on1)c1ccccc1 (stereo not given) | ? | -4 | -1 | 6% | -2%
SMILES | Pf growth 48h | Shiga inhibitor | Cycloheximide cs | LmPK inhibitor | Pf growth 96h
Nn1c(SCC(=O)Nc2cccnc2Cl)nnc1-c1ccccc1 | 23% | / | / | / | 5%
Cc1c(Cl)cccc1NC(=S)NCc1ccco1 | -6% | -7 | 2 | 4% | 0%
O=C(N/N=C/c1cc2ccccc2nc1Cl)[C@H]1C[C@@H]1c1ccccc1 | 2.6µM* | -16 | -2 | 0% | 1.7µM*
CCC1Sc2ccc(S(=O)(=O)CCC(=O)Nc3cccc(Br)c3)cc2NC1=O (stereo not given) | 20% | 2 | 9 | 5% | ?
CCOC(=O)c1c(C)[nH]c(C(=O)CN2CCN(CC)CC2)c1C | 1% | -2 | -4 | -3% | 57%
O=C(N/N=C/c1ccc([N+](=O)[O-])cc1)c1cc(C2CC2)[nH]n1 | -20% | -17 | -1 | -5% | ?
CCOC(=O)CN1N=C(/C=C/c2ccc(C)cc2)CCC1=O | 40% | 47* | 21 | 5% | 70%
Cc1ccc(C)c(NC(=O)COc2coc(CN3CCc4ccccc4C3)cc2=O)c1 | -18% | / | / | / | ?
CCCN1C(=O)c2ccc(C(=O)Nc3cc(C)ccc3O)cc2C1=O | -9% | 139* | 56* | -6% | -21%
CCCCC(=O)Nc1ccccc1C(=O)OCC(=O)c1ccc2c(c1)OCCO2 | 49% | + | 38* | -10% | 33%
CC1CCCCC1NC(=O)COC(=O)c1c2c(nc3ccccc13)/C(=C/c1ccco1)CC2 (stereo not given) | -45% | -13 | 10 | 1% | 15µM*
CCn1c(SCC(=O)Nc2ccc(C)cc2)nc2sc3c(c2c1=O)CCN(C)C3 | 3.7µM* | -4 | 1 | 1% | 0.37µM*
CCn1c(CN2CCN(c3cccc(C)c3C)CC2)n[nH]c1=S | 6% | -8 | -4 | 8% | ?
CC(C)[C@H](NC(=O)c1ccccc1)C(=O)OCC(=O)Nc1ccc2c(c1)OCCO2 | 17% | -5 | 6 | 4% | 58%
Cc1cc(N)c2cc(NC(=O)/C=C/c3ccccc3Cl)ccc2n1 | 0.47µM* | 13 | 1 | -1% | 0.59µM*
Cc1nc2ccc(NC(=O)c3ccco3)cc2nc1C | 18% | 59* | 17* | -7% | 2%
Cc1cccc2c1N(C(=O)c1ccco1)C(C)(C)c1ssc(=S)c1-2 | ? | -6 | -2 | 0% | 5.2µM*
NS(=O)(=O)c1ccc(CNC(=S)NCc2ccc(F)cc2)cc1 | 37% | -9 | -3 | -2% | 10µM*
CNC(=O)Oc1cccc(-c2cn3cc(Cl)ccc3n2)c1 | 53% | -13 | 11 | 14µM* | 67%
Cc1cc(C(=O)Nc2sc3c(c2C#N)CCC(C(C)(C)C)C3)no1 (stereo not given) | / | -1 | 1 | 20% | 10µM*
CN(C(=O)CN1C(=O)/C(=C/c2ccccc2F)SC1=S)C1CCS(=O)(=O)C1 (stereo not given) | 0% | 1 | -5 | 1% | 10%
Cc1ccccc1OC(C)c1nc(-c2ccccc2)no1 (stereo not given) | 14% | 48 | 38* | -3% | /
CC(C)n1c(NCc2cc(Cl)ccc2O)nc2ccccc21 | / | -19 | -10 | 1% | 26%
CC(=O)Nc1cccc(/C(C)=N/NC(=O)c2ccc(Cl)cc2Cl)c1 | 40% | 34 | 15 | 1% | 1%
